Rows were chosen to be rich in hits. Some 8% of all compounds tested hit in one or more screens of this group.
KB-3-1 tox – KB-3-1 parental cell cytotoxicity; Potency, µM (series often up to 46.1 µM), usual class: cytotoxic; actives 1.4% (n = 400,000); AID 1347075; KB-3-1 viability, CellTiter-Glo ATP luminescence, 72 h; further: nearly all actives have a fitted effect of over 60% in size
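Viability of parental KB-3-1 cells, measured by CellTiter-Glo luminescence, followed a 72 h incubation at 37 °C with pinned compounds in phenol-red-free DMEM containing 10% FBS.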
KB-V1 MDR tox – KB-V1 MDR subline cytotoxicity; KB-V1 MDR cells viability, CellTiter-Glo, 72 h; Potency, µM (top dose mostly 46.1 µM), most hits filed as cytotoxic; actives 3.4% (n = 400,000); AID 1347076; further: nearly all actives have a fitted effect of over 60% in size
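Potencies derive from concentration-effect curves fitted to normalized luminescence (CellTiter-Glo) of KB-V1 cells treated for 72 h at 37 degrees C in phenol-red-free DMEM containing 10% FBS.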
HT1080-NT tox – kills 2HG-producing HT-1080-NT fibrosarcoma cells | AID 686970 | HT-1080-NT fibrosarcoma viability, CellTiter-Glo ATP luminescence, 48 h | actives 1.6% (n = 360,000) | Potency, µM (top dose mostly 46.1 µM), actives largely listed as cytotoxic;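 further: NT is the 2HG producing partner of a matched IDH1 knockdown line; nearly all actives have a fitted effect of over 55% in size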
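Toxicity toward the 2HG-producing NT line was scored as %Activity, normalised to DMSO and no-cell wells, from CellTiter-Glo luminescence after 48 hours' treatment.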
HT1080 IDH1KD tx – kills HT-1080 cells with IDH1 knockdown | HT-1080 IDH1 knockdown viability, ATP luminescence, 48 h | actives 2% (n = 360,000) | Potency, µM (top dose mostly 46.1 µM), most hits filed as cytotoxic | AID 686971
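Using the IDH1-knockdown HT-1080 line run in the same batch and compound series as the NT line, viability after 48 h at 37 °C was determined by CellTiter-Glo luminescence and expressed as % activity.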
MCF10A rerep – DNA re-replication induction in MCF 10a cells. MCF 10A DNA re-replication, Hoechst nuclear intensity, 48 h. Potency, µM (top dose mostly 46.1 µM), most hits filed as activators. actives 2.9% (n = 350,000). AID 624296; further: nearly all actives have a fitted effect of over 50% in size
SW480 rereplic – induces DNA re-replication in SW480 colon adenocarcinoma cells; SW480 DNA re-replication, Hoechst DNA content imaging, 48 h; Potency, µM (top dose mostly 46.1 µM), actives largely listed as activators; actives 1.8% (n = 340,000); AID 624297; further: nearly all actives have a fitted effect of over 55% in size
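Readout is total intensity of Hoechst-stained nuclei, excited at 405 nm and collected at 500-530 nm. Compound treatment lasted 48 hr at 37 C in 5% CO2 before staining.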
Large screens that a line does not name were inactive. The call rests on the fitted dose curve; in most records, active means well fitted curve in the direction sought with a large enough effect; inconclusive means small, poorly fitted or top-dose-only effect, or another doubt; inactive means no such curve, though single readings can be large; an effect the other way counts as inactive or inconclusive.

CCOC(=O)Cc1ccc(NS(=O)(=O)c2ccc(SC)cc2)cc1	none
Cc1ccc2oc(C(=O)N(C)Cc3ccc(C)o3)c(C)c2c1	MCF10A rerep 23µM, SW480 rereplic inconclusive
Clc1ccccc1/C=N/Nc1cc(N2CCOCC2)ncn1	none
Cc1cc(C)n2ncc(S(=O)(=O)c3ccccc3)c2n1	MCF10A rerep inconclusive
Cc1ccc(OCC(=O)N(Cc2ccccc2)C(C)(C)C)c([N+](=O)[O-])n1	KB-V1 MDR tox 23µM
CC(C)(C)OC(=O)N1CCC(c2c(C(=O)NC3CCCCC3)cnn2-c2ccc(F)cc2F)CC1	none (no result: HT1080-NT tox, HT1080 IDH1KD tx, MCF10A rerep, SW480 rereplic)
CC(NS(=O)(=O)c1ccccc1)C(c1cccs1)N1CCN(c2ccccc2)CC1 (configuration not stated)	KB-3-1 tox inconclusive, KB-V1 MDR tox 6.51µM, HT1080-NT tox inconclusive, HT1080 IDH1KD tx inconclusive, MCF10A rerep inconclusive
Cc1cccc(NC2=C/C(=N/S(=O)(=O)c3cccs3)c3ccccc3C2=O)c1	KB-3-1 tox inconclusive, KB-V1 MDR tox inconclusive, HT1080-NT tox 4.6µM, HT1080 IDH1KD tx 3.3µM, MCF10A rerep 2.9µM, SW480 rereplic inconclusive
Cc1nc2ccccc2c(=O)n1NS(C)(=O)=O	none
CN(Cc1ccccc1)c1ccc(/C=C/c2nc3ccccc3s2)cc1	KB-3-1 tox 7.3µM (no result: HT1080-NT tox, HT1080 IDH1KD tx, MCF10A rerep, SW480 rereplic)
c1ccc(-c2noc(-c3ccc4c(c3)OCO4)n2)nc1	KB-3-1 tox 4.6µM, KB-V1 MDR tox 4.1µM, HT1080-NT tox 1.8µM, HT1080 IDH1KD tx 2.5µM, MCF10A rerep inconclusive, SW480 rereplic inconclusive
O=C(NNC(=S)Nc1cccc(C(F)(F)F)c1)c1ccccc1Cl	KB-3-1 tox inconclusive, KB-V1 MDR tox inconclusive, HT1080-NT tox 18.4µM, HT1080 IDH1KD tx inconclusive
COc1ccc(-c2nc(C3CCCCC3)no2)cc1OC	KB-V1 MDR tox 16µM
Cn1cc(/C=N/NC(=O)c2ccccc2O)c2ccccc21	none
CCOc1cc(/C=N\O)cc(Cl)c1OCC	none
C/C(=N\NC(=S)NC1CCCCC1)c1ccc(O)cc1	KB-3-1 tox 16µM, KB-V1 MDR tox inconclusive
CC(=O)Nc1ccc(NS(=O)(=O)c2ccc(-c3cnc(C4CC4)o3)cc2)cc1	none
COc1cc(C2CC(c3c(C)cc(C)[nH]c3=O)=NN2c2ccccc2F)cc(OC)c1OC (configuration not stated)	MCF10A rerep 23.1µM, SW480 rereplic inconclusive
O=C(N/N=C/c1ccccc1)c1[nH]c2ccc(Br)cc2c1-c1ccccc1	KB-3-1 tox 0.73µM, KB-V1 MDR tox 0.82µM, HT1080-NT tox 0.46µM, HT1080 IDH1KD tx 0.73µM, MCF10A rerep inconclusive, SW480 rereplic inconclusive
Cc1ccc(NC(=O)c2c(C(F)(F)F)nn(C)c2SCc2ccc(Cl)cc2)cc1C	KB-3-1 tox inconclusive, KB-V1 MDR tox 8.2µM, HT1080-NT tox inconclusive, HT1080 IDH1KD tx inconclusive, MCF10A rerep inconclusive, SW480 rereplic inconclusive
COc1nc(N(C)C)nc(N(C#N)CCOC(C)=O)n1	SW480 rereplic inconclusive
CCN(CC(=O)NCc1ccc(F)cc1)C(=O)/C=C/c1ccc(OC)c(S(=O)(=O)NC(C)C)c1	KB-3-1 tox 2.6µM, HT1080-NT tox 4.1µM, HT1080 IDH1KD tx inconclusive, MCF10A rerep 1.8µM, SW480 rereplic 8.2µM
O=C(CN1CCSC1=NCc1ccccc1)c1ccc(Cl)cc1	KB-V1 MDR tox 16µM
COc1cccc(CN2CCC(C(=O)N3CCN(Cc4ccc5c(c4)OCO5)CC3)CC2)c1	none
COc1ccc(CCC(=O)N2CCN(S(=O)(=O)c3ccc4ccccc4c3)CC2)cc1	none
O=C(Nc1cnccn1)c1ccc(Cl)cc1	SW480 rereplic inconclusive
COc1cccc(/C=N/NC(=O)C(=O)N/N=C/c2cccc(OC)c2OC)c1OC	HT1080-NT tox inconclusive, HT1080 IDH1KD tx 23µM, SW480 rereplic 16µM
COc1ccc(C2c3ccc(O)cc3Oc3ncn(CCN4CCOCC4)c(=N)c32)cc1 (configuration not stated)	none
O=C(Nc1ccccc1)C1=C[C@@H](c2coc3ccccc3c2=O)C[C@@H](OCc2ccc(CO)cc2)O1	MCF10A rerep inconclusive
COc1ccc(N2C(=O)NC3CC2(C)Oc2ccc(Cl)cc23)cc1OC (configuration not stated)	KB-3-1 tox inconclusive, KB-V1 MDR tox inconclusive, MCF10A rerep inconclusive, SW480 rereplic inconclusive
COc1cc(OC)c(C=Cc2ccncn2)c(OC)c1	none (no result: MCF10A rerep, SW480 rereplic)
O=C(O)c1cccc([N+](=O)[O-])c1C(=O)Nc1nc2ccccc2s1	none
O=C(OCC(=O)c1c[nH]c2ccccc12)c1ccc([N+](=O)[O-])s1	KB-V1 MDR tox inconclusive, SW480 rereplic 20.6µM
CCC(=O)NC(c1ccc(C)cc1)c1ccc2cccnc2c1O (configuration not stated)	KB-3-1 tox inconclusive, KB-V1 MDR tox inconclusive, HT1080 IDH1KD tx inconclusive, MCF10A rerep inconclusive, SW480 rereplic 0.82µM
Cc1ccc(CN2CC(C(=O)N3CCN(S(=O)(=O)c4ccc(C)cc4C)CC3)CC2=O)cc1 (configuration not stated)	KB-V1 MDR tox 16µM
O=C(CSc1ccc(Cl)cc1)N/N=C/c1ccc([N+](=O)[O-])o1	MCF10A rerep 9.2µM, SW480 rereplic 21µM
O=C(Nc1c(-c2ccccc2)[nH][nH]c1=O)c1cccs1	none (no result: MCF10A rerep, SW480 rereplic)
Cc1ccc(C)c(CNC(=O)C2CCN(c3nc4ccccc4nc3C(F)(F)F)CC2)c1	none (no result: HT1080-NT tox, HT1080 IDH1KD tx, MCF10A rerep, SW480 rereplic)
COc1ccc([C@H]2C[C@H](O)[C@@H](n3cc(C4CC4)nn3)CN2CC2CCCCC2)cc1	KB-V1 MDR tox inconclusive (no result: MCF10A rerep, SW480 rereplic)
CC(C)CNC1CS(=O)(=O)CC1O (configuration not stated)	none
COc1ccc(CNC(=O)CCSc2nc(-c3ccc4c(c3)OCO4)cc(C(F)(F)F)n2)cc1	KB-V1 MDR tox inconclusive, MCF10A rerep 20.6µM, SW480 rereplic inconclusive
COc1ccc(NC(=O)c2ccc(N3CCOCC3)nc2)cc1	none
CCOC(=O)c1cc(-c2ccc(C)cc2)n(CCC(=O)NCc2ccccc2)c1C	none (no result: HT1080-NT tox, HT1080 IDH1KD tx, MCF10A rerep, SW480 rereplic)
Cc1ccc(S(=O)(=O)N2CCN(C(=O)CSC3CCCC3)CC2)c(C)c1	KB-V1 MDR tox 4.1µM
CC(C)(C)NC(=O)[C@@H]1C[C@@H]2CCCC[C@@H]2CN1C[C@@H](O)[C@H](Cc1ccccc1)NC(=O)[C@H](CC(N)=O)NC(=O)c1ccc2ccccc2n1	KB-3-1 tox inconclusive, HT1080-NT tox 20.6µM, HT1080 IDH1KD tx 23.1µM, MCF10A rerep inconclusive, SW480 rereplic inconclusive
O=C(c1ccc(Cl)cc1)C1CCCN(C(=O)c2csnn2)C1 (configuration not stated)	KB-V1 MDR tox inconclusive
